Experimental data taken from PubChem BioAssay.
Values joined by “and” are separate entries in the source; they are usually repeats but may differ in a detail not shown here. Identical values can stand only once. Inconclusive results are not listed. A structure can be active in one record and inactive in another. Active and inactive are the calls of the source.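 Rule for the calls, unless noted: active = binding below the plate cutoff, the plate median minus 3 SD, with a reading above zero; inconclusive = below the plate cutoff but reading exactly zero; inactive = the rest.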

What was measured:
[1] = rapamycin-like changes in RPL19A-GFP expression – cell-based, S. cerevisiae, multiplex flow cytometry, primary screen (AID 1862; in the data active = percent of DMSO control GFP below about 86%;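 note: lower values mimic rapamycin by blocking the RPL19A rise seen in DMSO cells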); details: S. cerevisiae RPL19A-GFP strain, flow cytometry fluorescence, 3 h; at 10 µM; stronger effect = lower value
[2] = TOR pathway GLN3 branch reporter MEP2-GFP changes – S. cerevisiae, multiplex flow cytometry, primary screen (AID 1867;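 active = GFP response, as percent of the DMSO control, above the screen-wide mean plus 3 SD, about 139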;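 note: median GFP channel fluorescence of barcode-gated MEP2-GFP cells measured by flow cytometry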); details: S. cerevisiae MEP2-GFP strain, 3 h, at 10 µM, stronger effect = higher value, 100% means same as DMSO wells
[3] = TOR pathway RTG branch CIT2 reporter changes – S. cerevisiae, GFP fusion, multiplex flow cytometry, primary screen (AID 1870;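 active = percent response above a set limit, the screen-wide mean plus 3 SD, cut at about 130% in these data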;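 note: barcoded CIT2-GFP strain pooled with four other GFP strains with rapamycin as positive control; median GFP fluorescence per well over plate mean of DMSO wells so 100% = DMSO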); details: S. cerevisiae CIT2-GFP expression, 3 h, at 10 µM, stronger effect = higher value
[4] = TOR pathway LAP4-GFP level changes – S. cerevisiae, multiplex flow cytometry, primary screen (AID 1873;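 active = GFP signal, as percent of the solvent control, above the screen mean plus 3 SD, about 149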); details: S. cerevisiae LAP4-GFP expression, 3 h, at 10 µM, stronger effect = higher value
[5] = yeast AGP1-GFP level changes, GLN3 branch – cell-based, multiplex flow cytometry, S. cerevisiae, primary screen (AID 1887;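 active = GFP signal above the screen-wide mean plus 3 SD, that is over about 124.5% of the solvent control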;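 note: AGP1-GFP fusion strain of S. cerevisiae within a five-strain barcoded multiplex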); details: 3 h, at 10 µM, stronger effect = higher value
[6] = reduced mouse 2C T cell binding to pMHC/ICAM-1 vesicles – MLPCN validation set, flow cytometry, LFA-1/ICAM-1 modulator project, pilot screen (AID 2523;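 active = response below a set limit, under 55% cells CD8-positive and vesicle-bound, and CD8 cells' 90th-percentile brightness under 279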;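 for vesicle binding response: mean PE anti-B7-1 fluorescence of CD8+ cells relative to row control; 100% = QL9-loaded vesicles with DMSO vehicle in the same plate row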); details: 2C mouse CD8+ T cells, at 7 µM, stronger effect = lower value; double positive events: measured here: CD8+/vesicle+ event percentage
[7] = target: Integrin beta-1 (Homo sapiens) + Integrin alpha-4 (Homo sapiens) (UniProt P13612+P05556); assay: alpha4beta1 integrin LIBS antibody binding reduction – U937 cells, HUTS-21 mAb, flow cytometry, validation set, VLA-4 allosteric modulator project, pilot screen (AID 2674;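 active = inhibition above 50%, about 3 SD of the validation set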;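 note: antibody binding induced by the VLA-4 ligand LDV present at three times its Kd; 0% = LDV ligand with antibody and no compound and 100% = antibody without LDV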); details: HUTS-21 LIBS mAb binding, at 6.7 µM, stronger effect = higher value, binding induced by LDV ligand
[8] = calorie-restriction mimetic ROS inhibitors, yeast – validation compound set, pilot screen (AID 2706;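 active = superoxide response below 65% of plate, a cut near 3 SD across the whole screen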;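 note: yeast exposed to compound for one week at 30 degrees C before staining; 100% = mean of all compound wells on the same plate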); details: S. cerevisiae aging, superoxide DHE fluorescence; at 10 µM; stronger effect = lower value
[9] = target: Beta-adrenergic receptor kinase 1 (Homo sapiens) (UniProt P25098); assay: GRK2 binders displacing RNA aptamer, biochemical, validation, human GRK2, bead flow cytometry (AID 488806;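 active = aptamer binding inhibition above 30%, about 3 SD of noise from non-fluorescent compounds; inactive = inhibition at or below 30%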); details: bead-bound GRK2, FAM-aptamer displacement, at 10 µM, stronger effect = higher value
[10] = target: Beta-2 adrenergic receptor (Homo sapiens) (UniProt P07550); assay: agonist-induced loss of surface beta2AR – cell-based, FAP fluorogen, flow cytometry, validation set, pilot screen (AID 504459;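 active = percent response above 42, roughly 3 SD of non-fluorescent test compounds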;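 note: agonist-driven loss of surface beta2AR via internalization measured by FAP dye flow cytometry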); details: Am2.2-beta2AR cells, at 10 µM, stronger effect = higher value
[11] = target: AP-2 complex subunit beta (Homo sapiens) (UniProt P63010); assay: beta-arrestin/AP2 interaction blockers – biochemical, validation set, GST-AP2 beads, flow cytometry, pilot screen (AID 504541;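 active = inhibition above 54%, about 3 SD of non-fluorescent compounds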;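 note: AP2 carries R879A mutation and is captured from E. coli lysate; bead-bound FITC arrestin peptide fluorescence measuring arrestin peptide binding to AP2; 0% = DMSO wells and 100% = excess unlabeled arrestin peptide control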); details: FITC arrestin peptide, at 10 µM, stronger effect = higher value, AP2 beta2 appendage fragment, R879A mutant
[12] = cytosolic pH regulators acting via V-ATPase – S. cerevisiae, pHLuorin, HTS validation (AID 504600; in the data active = response above about 15%;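 note: plate controls were DMSO for no effect and reference compound for full effect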); details: V-ATPase proton transport, at 10 µM, stronger effect = higher value
[13] = tested on: anti-desmoglein-3 scFv antibody binding to human DSG3; assay: blockers of pathogenic pemphigus antibody–desmoglein-3 binding – biochemical, validation compound set, bead-based, flow cytometry, pilot screen (AID 588368); details: Protein G beads, DSG3-Fc, scFv-GFP binding, at 10 µM, stronger effect = lower value;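 note: signal is the median channel fluorescence of bead-bound GFP antibody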
[14] = Nile Red efflux blockade in pump-expressing yeast – validation compound set, multiplex, phenotypic, pilot screen (AID 588506;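 active = efflux inhibition above 0.42, the validation set average plus 4 SD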;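 note: Nile Red retained in cells so higher fluorescence means more efflux inhibition; 0 = negative control wells and 1 = enniatin B 25 µM full block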); details: S. cerevisiae pump-expressing triplex, Nile Red efflux flow cytometry; at 10 µM; stronger effect = higher value; the pumps come from Candida albicans
[15] = target: ATP-binding cassette sub-family B member 6 (Homo sapiens) (UniProt Q9NP58); assay: blockers of ABCB6-driven porphyrin uptake – K562-ABCB6 cells, flow cytometry, validation set, pilot screen (AID 588550;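 active = inhibition above the screen-wide mean plus 3 SD, about 51%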;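 note: 0% = DMSO wells and 100% = benzethonium chloride 70 µM positive control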); details: K562-ABCB6 porphyrin accumulation, 1 h, at 10 µM, stronger effect = higher value
[16] = AML differentiation inducers, ER-HoxA9 marrow cells – cell-based, GFP/MAC1 double positive, flow cytometry, validation set, primary screen (AID 588685;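 active = differentiation response of at least 50%, scaled between solvent and reference control, from cells with both markers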;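 note: compound exposure lasts four days before antibody staining and flow analysis; 0% = DMSO wells and 100% = 5 µM fulvestrant positive control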); details: stronger effect = higher value, normalized: vehicle 0, fulvestrant 100

Chain of Beta-adrenergic receptor kinase 1 (Homo sapiens) (P25098 whole entry, looked up): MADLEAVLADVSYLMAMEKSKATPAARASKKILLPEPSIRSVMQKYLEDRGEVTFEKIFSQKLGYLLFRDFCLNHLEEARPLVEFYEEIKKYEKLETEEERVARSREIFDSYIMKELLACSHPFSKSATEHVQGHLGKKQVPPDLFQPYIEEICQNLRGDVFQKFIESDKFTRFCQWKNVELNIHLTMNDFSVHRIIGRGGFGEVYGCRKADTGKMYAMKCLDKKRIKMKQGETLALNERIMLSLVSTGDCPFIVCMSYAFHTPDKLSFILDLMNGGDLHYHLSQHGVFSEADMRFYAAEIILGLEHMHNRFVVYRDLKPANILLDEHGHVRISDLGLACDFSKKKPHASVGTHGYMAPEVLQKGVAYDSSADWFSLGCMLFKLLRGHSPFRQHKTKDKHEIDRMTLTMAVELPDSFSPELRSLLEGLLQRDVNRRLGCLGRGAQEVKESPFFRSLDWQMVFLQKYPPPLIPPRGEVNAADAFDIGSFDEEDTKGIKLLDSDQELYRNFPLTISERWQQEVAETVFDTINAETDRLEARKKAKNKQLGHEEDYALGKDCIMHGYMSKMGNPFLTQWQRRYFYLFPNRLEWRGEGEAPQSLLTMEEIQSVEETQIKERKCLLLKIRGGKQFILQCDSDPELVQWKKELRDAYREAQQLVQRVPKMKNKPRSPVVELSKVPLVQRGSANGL
Chain of Beta-2 adrenergic receptor (Homo sapiens) (P07550 whole entry, looked up): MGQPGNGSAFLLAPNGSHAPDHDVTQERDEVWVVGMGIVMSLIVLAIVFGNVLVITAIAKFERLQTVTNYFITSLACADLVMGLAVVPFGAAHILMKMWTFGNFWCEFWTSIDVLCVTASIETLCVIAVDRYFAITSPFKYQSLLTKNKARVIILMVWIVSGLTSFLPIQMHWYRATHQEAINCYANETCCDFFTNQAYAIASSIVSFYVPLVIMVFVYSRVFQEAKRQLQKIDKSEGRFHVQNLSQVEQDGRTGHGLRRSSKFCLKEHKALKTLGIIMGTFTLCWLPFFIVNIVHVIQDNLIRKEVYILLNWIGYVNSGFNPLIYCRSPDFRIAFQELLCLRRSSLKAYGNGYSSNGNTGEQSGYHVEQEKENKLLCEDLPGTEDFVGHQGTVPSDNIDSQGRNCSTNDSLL
Chain of ATP-binding cassette sub-family B member 6 (Homo sapiens) (Q9NP58 whole entry, looked up): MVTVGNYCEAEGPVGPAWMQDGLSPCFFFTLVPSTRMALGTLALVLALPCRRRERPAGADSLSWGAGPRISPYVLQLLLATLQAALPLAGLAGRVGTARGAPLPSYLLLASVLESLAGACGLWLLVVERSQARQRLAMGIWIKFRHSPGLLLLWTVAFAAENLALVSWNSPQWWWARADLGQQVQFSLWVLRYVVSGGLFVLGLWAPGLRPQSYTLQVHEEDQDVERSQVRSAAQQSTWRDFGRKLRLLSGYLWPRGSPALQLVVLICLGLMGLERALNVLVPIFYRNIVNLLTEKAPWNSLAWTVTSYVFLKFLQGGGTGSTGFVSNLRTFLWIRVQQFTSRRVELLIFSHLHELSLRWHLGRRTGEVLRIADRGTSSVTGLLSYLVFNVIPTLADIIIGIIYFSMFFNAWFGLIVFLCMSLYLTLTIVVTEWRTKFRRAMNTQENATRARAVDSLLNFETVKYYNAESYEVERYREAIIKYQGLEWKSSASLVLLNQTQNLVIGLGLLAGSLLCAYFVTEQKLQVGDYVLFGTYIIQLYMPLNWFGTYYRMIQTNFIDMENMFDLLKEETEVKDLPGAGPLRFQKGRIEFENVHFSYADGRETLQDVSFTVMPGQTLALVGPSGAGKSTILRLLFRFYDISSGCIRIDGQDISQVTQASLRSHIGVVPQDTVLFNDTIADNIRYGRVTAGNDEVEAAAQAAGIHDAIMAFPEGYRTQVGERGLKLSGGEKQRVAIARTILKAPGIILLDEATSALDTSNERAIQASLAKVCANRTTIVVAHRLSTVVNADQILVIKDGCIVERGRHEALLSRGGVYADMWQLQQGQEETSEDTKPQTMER
Chain of AP-2 complex subunit beta (Homo sapiens) (P63010 whole entry, looked up, the tested form may be a part, one chain of several): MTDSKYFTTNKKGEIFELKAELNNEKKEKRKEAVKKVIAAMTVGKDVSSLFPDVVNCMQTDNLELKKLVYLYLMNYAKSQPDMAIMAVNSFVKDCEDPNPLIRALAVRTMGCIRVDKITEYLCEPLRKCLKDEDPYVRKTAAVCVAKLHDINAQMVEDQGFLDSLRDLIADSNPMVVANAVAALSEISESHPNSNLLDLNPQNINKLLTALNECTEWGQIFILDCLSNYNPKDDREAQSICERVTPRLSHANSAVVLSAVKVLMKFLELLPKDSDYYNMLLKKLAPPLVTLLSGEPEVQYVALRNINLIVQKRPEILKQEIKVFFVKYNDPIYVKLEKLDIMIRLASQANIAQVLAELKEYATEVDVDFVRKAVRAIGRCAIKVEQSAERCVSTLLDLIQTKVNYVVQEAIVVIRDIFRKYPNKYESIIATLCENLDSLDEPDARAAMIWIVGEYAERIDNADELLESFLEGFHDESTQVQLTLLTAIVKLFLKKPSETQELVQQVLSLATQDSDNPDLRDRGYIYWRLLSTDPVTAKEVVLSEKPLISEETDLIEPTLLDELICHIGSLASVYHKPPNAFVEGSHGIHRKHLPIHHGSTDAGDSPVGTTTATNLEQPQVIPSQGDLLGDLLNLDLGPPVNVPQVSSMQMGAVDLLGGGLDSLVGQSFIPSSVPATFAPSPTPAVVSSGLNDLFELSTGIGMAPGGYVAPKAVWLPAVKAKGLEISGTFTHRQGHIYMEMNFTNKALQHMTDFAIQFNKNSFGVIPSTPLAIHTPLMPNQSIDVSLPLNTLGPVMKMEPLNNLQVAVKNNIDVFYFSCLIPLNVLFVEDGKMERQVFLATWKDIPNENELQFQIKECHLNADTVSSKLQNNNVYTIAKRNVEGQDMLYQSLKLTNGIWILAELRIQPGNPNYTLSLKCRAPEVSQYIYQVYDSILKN
Chain of Integrin beta-1 (Homo sapiens) + Integrin alpha-4 (Homo sapiens) (P05556 whole entry, looked up): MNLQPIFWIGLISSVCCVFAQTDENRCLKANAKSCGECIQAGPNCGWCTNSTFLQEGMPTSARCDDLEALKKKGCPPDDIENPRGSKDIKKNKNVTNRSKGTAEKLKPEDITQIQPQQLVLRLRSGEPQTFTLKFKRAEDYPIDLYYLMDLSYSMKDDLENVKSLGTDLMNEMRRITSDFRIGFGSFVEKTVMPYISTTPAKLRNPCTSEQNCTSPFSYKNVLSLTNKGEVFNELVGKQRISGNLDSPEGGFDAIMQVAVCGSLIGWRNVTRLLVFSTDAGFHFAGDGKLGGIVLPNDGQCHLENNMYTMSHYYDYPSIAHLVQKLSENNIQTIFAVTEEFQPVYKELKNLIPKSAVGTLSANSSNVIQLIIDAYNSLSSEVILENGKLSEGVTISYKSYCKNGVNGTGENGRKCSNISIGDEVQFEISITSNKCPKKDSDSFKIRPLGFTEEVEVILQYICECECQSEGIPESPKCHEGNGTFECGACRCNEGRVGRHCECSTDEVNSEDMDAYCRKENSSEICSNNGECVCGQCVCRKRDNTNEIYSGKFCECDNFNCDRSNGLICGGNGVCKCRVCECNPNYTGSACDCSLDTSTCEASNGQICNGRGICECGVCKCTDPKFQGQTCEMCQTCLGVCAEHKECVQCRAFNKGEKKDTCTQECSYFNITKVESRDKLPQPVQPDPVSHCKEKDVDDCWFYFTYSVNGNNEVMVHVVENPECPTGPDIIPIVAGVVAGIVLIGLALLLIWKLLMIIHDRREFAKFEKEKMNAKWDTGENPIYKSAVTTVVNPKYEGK
Chain of Integrin beta-1 (Homo sapiens) + Integrin alpha-4 (Homo sapiens) (P13612 whole entry, looked up): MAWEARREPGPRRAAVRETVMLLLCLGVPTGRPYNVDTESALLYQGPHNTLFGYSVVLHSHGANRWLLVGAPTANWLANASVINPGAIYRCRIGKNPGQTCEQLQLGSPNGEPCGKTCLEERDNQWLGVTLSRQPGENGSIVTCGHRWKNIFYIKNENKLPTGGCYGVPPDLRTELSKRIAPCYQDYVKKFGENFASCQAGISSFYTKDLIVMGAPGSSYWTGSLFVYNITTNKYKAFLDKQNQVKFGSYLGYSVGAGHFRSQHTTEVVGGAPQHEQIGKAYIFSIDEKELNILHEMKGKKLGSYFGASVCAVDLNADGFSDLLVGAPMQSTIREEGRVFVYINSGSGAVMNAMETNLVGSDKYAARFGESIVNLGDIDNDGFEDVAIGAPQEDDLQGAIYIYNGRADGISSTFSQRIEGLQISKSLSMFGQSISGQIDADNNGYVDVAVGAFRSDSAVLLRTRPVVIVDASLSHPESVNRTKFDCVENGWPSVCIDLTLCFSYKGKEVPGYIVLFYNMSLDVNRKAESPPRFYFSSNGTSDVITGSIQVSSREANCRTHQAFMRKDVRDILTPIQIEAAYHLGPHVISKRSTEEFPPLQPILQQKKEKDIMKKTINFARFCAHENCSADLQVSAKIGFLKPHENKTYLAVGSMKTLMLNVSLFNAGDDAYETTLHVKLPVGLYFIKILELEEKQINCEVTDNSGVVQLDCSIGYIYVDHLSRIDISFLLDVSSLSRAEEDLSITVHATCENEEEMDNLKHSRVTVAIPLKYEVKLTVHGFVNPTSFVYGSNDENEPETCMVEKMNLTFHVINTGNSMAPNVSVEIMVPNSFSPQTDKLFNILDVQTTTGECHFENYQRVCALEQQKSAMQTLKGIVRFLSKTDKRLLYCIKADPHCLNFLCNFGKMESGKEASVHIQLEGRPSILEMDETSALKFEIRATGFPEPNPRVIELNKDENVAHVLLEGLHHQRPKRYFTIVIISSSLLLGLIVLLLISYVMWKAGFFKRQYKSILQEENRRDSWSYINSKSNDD

Row | SMILES | percent of DMSO control GFP [1] | GFP response vs DMSO [2] | percent response of DMSO control [3] | GFP response vs DMSO [4] | GFP response, % of DMSO [5] | double positive events [6] | vesicle binding response [6] | inhibition [7] | superoxide response (% of plate) [8] | aptamer binding inhibition [9] | response [10] | inhibition [11] | response [12] | binding (% of control) [13] | efflux inhibition (fraction of control) [14] | inhibition [15] | differentiation response [16]
1 | CCOc1ccc(CC2CCC(=O)NC2=O)cc1 (stereo not drawn) | 103% (inactive) | 102% (inactive) | 104% (inactive) | 110% (inactive) | 115% (inactive) | 64% | 156% (inactive) | -3.67% (inactive) | 105% (inactive) | 6% (inactive) | -15.9% (inactive) | 12.5% (inactive) | -1.14% (inactive) | 95.7% (inactive) | 0 (inactive) | 9% (inactive) | 20.6% (inactive)
2 | COc1ccc(Cc2noc(CN(C)CC3(N4CCOCC4)CCCCC3)n2)cc1OC | 94.3% (inactive) | 99.7% (inactive) | 106% (inactive) | 95.9% (inactive) | 98.3% (inactive) | 60.5% | 80.5% (inactive) | 2.93% (inactive) | 108% (inactive) | 2% (inactive) | 8.59% (inactive) | -7.18% (inactive) | 2.83% (inactive) | 102% (inactive) | 0.22 (inactive) | 36% (inactive) | -10.4% (inactive)
3 | COc1ccccc1NC(=O)C12CCC(C)(C(=O)C1)C2(C)C (stereo not drawn) | 99.3% (inactive) | 105% (inactive) | 102% (inactive) | 124% (inactive) | 109% (inactive) | 63.5% | 173% (inactive) | -2.82% (inactive) | 121% (inactive) | 5% (inactive) | -14.9% (inactive) | 15.9% (inactive) | -0.35% (inactive) | 102% (inactive) | 0 (inactive) | 1% (inactive) | -4% (inactive)
4 | COc1cc(Cc2cnc(N)nc2N)cc(OC)c1OC | 100% (inactive) and 102% (inactive) | 95.1% (inactive) and 101% (inactive) | 91.9% (inactive) and 102% (inactive) | 84.8% (inactive) and 103% (inactive) | 96.4% (inactive) and 102% (inactive) | 62.8% and 60.9% | 247% (inactive) and 222% (inactive) | -113% (inactive) and 1.62% (inactive) | 106% (inactive) | 2% (inactive) and -4% (inactive) | -5.11% (inactive) | -0.17% (inactive) and -5.67% (inactive) | 1.16% (inactive) and -26% (inactive) | 95.8% (inactive) and 103% (inactive) | 0.61 (active) and 0.18 (inactive) | -11% (inactive) and 7% (inactive) | 0.24% (inactive) and -3.43% (inactive)
